According to PubChem BioAssay AID1159580 (chemical genetic matrix, 2015):
Several values for one entry are separate records, joined by “and”; a condition that tells them apart may be missing. Equal values may be shown once. Among all 5,500 compounds or so, about 2,000 (36%) were called active. Inconclusive results (about 18%) are left out. No stated cut-off is given here; in the data, active means normalized growth mostly below about 0.91 (no sharp cut-off); inconclusive means no clear call, values can overlap the other calls; inactive means mostly above about 0.92. The list shows a part of the results.

Assay: chemical genetic growth profiling, strain panel (AID 1159580);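 further: tested at 20 µM; growth read once vehicle control cultures reached saturation at 30 °C; 1 = growth at the plate median or of vehicle wells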
Settings: S. cerevisiae deletion strains, growth OD

Measured: normalized growth

CC(=O)OCC(=O)[C@H]1CCC2C3CCC4=CC(=O)CC[C@]4(C)C3CC[C@@]21C (stereo partly drawn)
active: locus YAL013W, strain DEP1, stronger effect = lower value 0.886 | locus YDL074C, strain BRE1, stronger effect = lower value 0.777 | locus YDL134C, strain PPH21, stronger effect = lower value 0.826 | locus YDR162C, strain NBP2, stronger effect = lower value 0.78 | locus YDR392W, strain spt3, stronger effect = lower value 0.56 | locus YDR502C, strain sam2, stronger effect = lower value 0.899 | locus YER155C, strain BEM2 (second series), stronger effect = lower value 0.835 | locus YER155C, strain BEM2, stronger effect = lower value 0.92 | locus YER167W, strain BCK2, stronger effect = lower value 0.829 | locus YGR135W, strain pre9, stronger effect = lower value 0.84 | locus YGR252W, strain gcn5, stronger effect = lower value 0.72 | locus YIL066C, strain RNR3, stronger effect = lower value 0.809 | locus YIR030C, strain dcg1, stronger effect = lower value 0.927 | locus YJR043C, strain POL32, stronger effect = lower value 0.797 | locus YKR001C, strain vps1, stronger effect = lower value 0.777 | locus YLR330W, strain CHS5, stronger effect = lower value 0.864 | locus YLR342W, strain FKS1 (second series), stronger effect = lower value 0.726 | locus YLR418C, strain cdc73, stronger effect = lower value 0.691 | locus YML032C, strain rad52, stronger effect = lower value 0.896 | locus YNL298W, strain CLA4, stronger effect = lower value 0.893 | locus YNL307C, strain MCK1, stronger effect = lower value 0.596 | locus YOL147C, strain pex11, stronger effect = lower value 0.93 | locus YOR144C, strain elg1, stronger effect = lower value 0.929 | locus YOR184W, strain ser1, stronger effect = lower value 0.759 | locus YOR270C, strain vph1, stronger effect = lower value 0.734 | locus YPR167C, strain met16, stronger effect = lower value 0.921
inactive: locus YAL021C, strain ccr4, stronger effect = lower value 0.94 | locus YAL026C, strain drs2, stronger effect = lower value 0.978 | locus YAL030W, strain snc1, stronger effect = lower value 0.979 | locus YBL061C, strain skt5, stronger effect = lower value 0.967 | locus YBR009C, strain hhf1, stronger effect = lower value 0.986 | locus YBR021W, strain FUR4, stronger effect = lower value 0.898 | locus YBR023C, strain chs3, stronger effect = lower value 0.94 | locus YBR171W, strain sec66, stronger effect = lower value 0.927 | locus YBR229C, strain ROT2, stronger effect = lower value 0.969 | locus YBR231C, strain swc5, stronger effect = lower value 1 | locus YBR279W, strain paf1, stronger effect = lower value 0.976 | locus YCL011C, strain gbp2, stronger effect = lower value 0.969 | locus YCL016C, strain dcc1, stronger effect = lower value 0.961 | locus YCL029C, strain bik1, stronger effect = lower value 0.957 | locus YCL061C, strain MRC1, stronger effect = lower value 0.984 | locus YCL069W, strain vba3, stronger effect = lower value 0.98 | locus YCR088W, strain abp1, stronger effect = lower value 0.972 | locus YDL005C, strain med2, stronger effect = lower value 0.964 | locus YDL035C, strain GPR1, stronger effect = lower value 0.86 | locus YDL040C, strain nat1, stronger effect = lower value 0.973 | locus YDL101C, strain DUN1, stronger effect = lower value 0.961 | locus YDL185W, strain tfp1, stronger effect = lower value 0.949 | locus YDL192W, strain arf1, stronger effect = lower value 0.935 | locus YDR001C, strain nth1, stronger effect = lower value 0.972 | locus YDR069C, strain doa4, stronger effect = lower value 0.967 | locus YDR101C, strain arx1, stronger effect = lower value 0.954 | locus YDR137W, strain rgp1, stronger effect = lower value 1.11 | locus YDR159W, strain sac3, stronger effect = lower value 0.885 | locus YDR195W, strain ref2 1.07 | locus YDR297W, strain sur2, stronger effect = lower value 0.975 | locus YDR318W, strain mcm21, stronger effect = lower value 0.929 | locus YDR334W, strain swr1, stronger effect = lower value 0.971 | locus YDR335W, strain msn5, stronger effect = lower value 0.988 | locus YDR388W, stronger effect = lower value 0.94 | locus YEL003W, strain gim4, stronger effect = lower value 0.994 | locus YEL037C, strain rad23, stronger effect = lower value 0.977 | locus YEL061C, strain CIN8 (second series), stronger effect = lower value 0.977 | locus YEL061C, strain CIN8, stronger effect = lower value 0.944 | locus YER015W, strain faa2, stronger effect = lower value 0.969 | locus YER016W, strain bim1, stronger effect = lower value 0.962 | locus YER110C, stronger effect = lower value 0.943 | locus YER111C, strain swi4, stronger effect = lower value 0.971 | locus YFR010W, strain ubp6, stronger effect = lower value 0.994 | locus YGL078C, strain dbp3, stronger effect = lower value 0.961 | locus YGL086W, strain mad1, stronger effect = lower value 0.934 | locus YGL167C, strain pmr1, stronger effect = lower value 0.951 | locus YGL173C, strain kem1, stronger effect = lower value 0.948 | locus YGL227W, strain vid30, stronger effect = lower value 0.992 | locus YGL240W, strain doc1, stronger effect = lower value 0.95 | locus YGL248W, strain PDE1, stronger effect = lower value 0.927 | locus YGL253W, strain hxk2, stronger effect = lower value 0.919 | locus YHR013C, strain ard1, stronger effect = lower value 0.997 | locus YHR027C, strain rpn1, stronger effect = lower value 0.996 | locus YHR030C, strain SLT2, stronger effect = lower value 0.944 and 1.02 | locus YHR079C, strain IRE1 (second series), stronger effect = lower value 0.956 | locus YHR079C, strain IRE1, stronger effect = lower value 1.02 | locus YHR094C, strain hxt1, stronger effect = lower value 0.956 | locus YHR129C, strain ARP1, stronger effect = lower value 0.944 | locus YHR142W, strain chs7, stronger effect = lower value 0.944 | locus YHR200W, strain rpn10, stronger effect = lower value 0.924 | locus YIL073C, strain SPO22, stronger effect = lower value 0.828 | locus YIL125W, strain kgd1, stronger effect = lower value 0.955 | locus YJL092W, strain hpr5, stronger effect = lower value 0.976 | locus YJL095W, strain BCK1 (second series), stronger effect = lower value 0.965 | locus YJL115W, strain asf1, stronger effect = lower value 0.984 | locus YJL129C, strain trk1, stronger effect = lower value 0.931 | locus YJL134W, strain LCB3, stronger effect = lower value 0.976 | locus YJL154C, strain vps35, stronger effect = lower value 0.98 | locus YJL164C, strain tpk1, stronger effect = lower value 0.978 | locus YJL166W, strain qcr8, stronger effect = lower value 0.989 | locus YJL168C, strain set2, stronger effect = lower value 0.96 | locus YJL187C, strain SWE1 (second series), stronger effect = lower value 0.935 | locus YJR066W, strain TOR1, stronger effect = lower value 0.956 | locus YKL009W, strain mrt4, stronger effect = lower value 0.909 | locus YKL068W, stronger effect = lower value 0.956 | locus YKL085W, strain MDH1 (second series), stronger effect = lower value 0.934 | locus YKL085W, strain MDH1, stronger effect = lower value 0.934 | locus YKL160W, strain elf1, stronger effect = lower value 0.964 | locus YKR026C, strain gcn3, stronger effect = lower value 0.977 | locus YKR091W, strain srl3, stronger effect = lower value 0.98 | locus YLL001W, strain dnm1, stronger effect = lower value 0.985 | locus YLL026W, stronger effect = lower value 0.992 | locus YLL041C, strain sdh2, stronger effect = lower value 0.986 | locus YLR027C, strain aat2, stronger effect = lower value 0.97 | locus YLR039C, strain RIC1, stronger effect = lower value 0.772 | locus YLR058C, strain SHM2, stronger effect = lower value 0.942 | locus YLR102C, strain apc9, stronger effect = lower value 0.956 | locus YLR113W, strain HOG1, stronger effect = lower value 0.951 | locus YLR221C, strain rsa3, stronger effect = lower value 0.972 | locus YLR258W, strain gsy2, stronger effect = lower value 0.958 | locus YLR262C, strain YPT6 (second series), stronger effect = lower value 1.04 | locus YLR262C, strain YPT6, stronger effect = lower value 0.754 | locus YLR268W, strain sec22, stronger effect = lower value 0.919 | locus YLR320W, strain mms22, stronger effect = lower value 0.881 | locus YLR342W, strain FKS1, stronger effect = lower value 0.926 | locus YLR357W, strain rsc2, stronger effect = lower value 1.02 | locus YLR370C, strain arc18, stronger effect = lower value 0.958 | locus YLR371W, strain rom2, stronger effect = lower value 0.966 | locus YLR384C, strain iki3, stronger effect = lower value 0.987 | locus YML016C, strain PPZ1, stronger effect = lower value 0.962 | locus YML120C, strain ndi1, stronger effect = lower value 0.979 | locus YML124C, strain tub3, stronger effect = lower value 0.938 | locus YMR058W, strain fet3, stronger effect = lower value 0.959 | locus YMR078C, strain ctf18, stronger effect = lower value 0.923 | locus YMR125W, strain sto1, stronger effect = lower value 0.986 | locus YMR129W, stronger effect = lower value 0.985 | locus YMR205C, strain PFK2, stronger effect = lower value 0.909 | locus YMR223W, strain ubp8, stronger effect = lower value 0.905 | locus YMR231W, strain pep5, stronger effect = lower value 0.988 | locus YMR307W, strain GAS1, stronger effect = lower value 0.744 | locus YNL067W, strain RPL9B, stronger effect = lower value 0.965 | locus YNL071W, strain lat1, stronger effect = lower value 0.923 | locus YNL153C, strain GIM3, stronger effect = lower value 0.962 | locus YNL183C, strain NPR1, stronger effect = lower value 0.961 | locus YNL209W, strain ssb2, stronger effect = lower value 0.979 | locus YNL233W, strain BNI4, stronger effect = lower value 0.871 | locus YNL248C, strain rpa49, stronger effect = lower value 0.945 | locus YNL250W, strain rad50, stronger effect = lower value 0.978 | locus YNL271C, strain bni1, stronger effect = lower value 0.938 | locus YNL322C, strain KRE1 (second series), stronger effect = lower value 0.951 | locus YNR049C, strain mso1, stronger effect = lower value 0.989 | locus YNR052C, strain pop2, stronger effect = lower value 0.986 | locus YOL012C, strain htz1 1.17 | locus YOR001W, strain rrp6, stronger effect = lower value 0.999 | locus YOR061W, strain CKA2, stronger effect = lower value 0.943 | locus YOR069W, strain VPS5, stronger effect = lower value 0.983 | locus YOR070C, strain gyp1, stronger effect = lower value 0.974 | locus YOR080W, strain dia2, stronger effect = lower value 0.987 | locus YOR083W, strain WHI5, stronger effect = lower value 0.9 | locus YOR106W, strain vam3, stronger effect = lower value 0.941 | locus YOR136W, strain idh2, stronger effect = lower value 0.965 | locus YOR231W, strain MKK1, stronger effect = lower value 0.983 | locus YOR265W, strain rbl2, stronger effect = lower value 0.98 | locus YOR290C, strain snf2, stronger effect = lower value 0.961 | locus YOR316C, strain cot1, stronger effect = lower value 0.947 | locus YPL051W, strain arl3, stronger effect = lower value 0.968 | locus YPL055C, strain LGE1, stronger effect = lower value 0.861 | locus YPL078C, strain atp4, stronger effect = lower value 0.903 | locus YPL106C, strain sse1, stronger effect = lower value 1.04 | locus YPL240C, strain hsp82, stronger effect = lower value 0.982 | locus YPL241C, strain CIN2, stronger effect = lower value 0.963 | locus YPL256C, strain CLN2, stronger effect = lower value 1.01 | locus YPR119W, strain clb2, stronger effect = lower value 0.948 | locus YPR141C, strain kar3, stronger effect = lower value 0.954 | locus YPR163C, strain tif3, stronger effect = lower value 0.916 | strain wtn01, stronger effect = lower value 0.949
0.752 (active) and 0.988 (inactive): locus YJL095W, strain BCK1, stronger effect = lower value
